In all, about 33,000 sequences were measured (“E-score (-0.5 to 0.5)”: median about -0.056, highest 2% from about 0.38 on). The list comes from a sample in which the highest values are over-represented; it also holds similar and randomly drawn sequences.
Molecular target: Stb4 (UniProt P50104)
Test: PBM E-score (8-mer binding enrichment) (E-score (-0.5 to 0.5)); higher = stronger / more preferred TF binding
Conditions: protein concentration: 200 nM; construct: GST-DNA-binding domain
Summary of the method: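 The E-score, a modified Wilcoxon-Mann-Whitney statistic, was computed by the Universal PBM Analysis Suite for every ungapped eight-base word pooled with its reverse complement. Scans behind it were normalised with masliner after bound GST-tagged yeast transcription factors were detected with fluorescent anti-GST. The proteins, at about 100-200 nM, had been applied to universal all-10-mer Agilent arrays made double-stranded by primer extension.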

Sequence of UniProt P50104 (P50104 whole entry): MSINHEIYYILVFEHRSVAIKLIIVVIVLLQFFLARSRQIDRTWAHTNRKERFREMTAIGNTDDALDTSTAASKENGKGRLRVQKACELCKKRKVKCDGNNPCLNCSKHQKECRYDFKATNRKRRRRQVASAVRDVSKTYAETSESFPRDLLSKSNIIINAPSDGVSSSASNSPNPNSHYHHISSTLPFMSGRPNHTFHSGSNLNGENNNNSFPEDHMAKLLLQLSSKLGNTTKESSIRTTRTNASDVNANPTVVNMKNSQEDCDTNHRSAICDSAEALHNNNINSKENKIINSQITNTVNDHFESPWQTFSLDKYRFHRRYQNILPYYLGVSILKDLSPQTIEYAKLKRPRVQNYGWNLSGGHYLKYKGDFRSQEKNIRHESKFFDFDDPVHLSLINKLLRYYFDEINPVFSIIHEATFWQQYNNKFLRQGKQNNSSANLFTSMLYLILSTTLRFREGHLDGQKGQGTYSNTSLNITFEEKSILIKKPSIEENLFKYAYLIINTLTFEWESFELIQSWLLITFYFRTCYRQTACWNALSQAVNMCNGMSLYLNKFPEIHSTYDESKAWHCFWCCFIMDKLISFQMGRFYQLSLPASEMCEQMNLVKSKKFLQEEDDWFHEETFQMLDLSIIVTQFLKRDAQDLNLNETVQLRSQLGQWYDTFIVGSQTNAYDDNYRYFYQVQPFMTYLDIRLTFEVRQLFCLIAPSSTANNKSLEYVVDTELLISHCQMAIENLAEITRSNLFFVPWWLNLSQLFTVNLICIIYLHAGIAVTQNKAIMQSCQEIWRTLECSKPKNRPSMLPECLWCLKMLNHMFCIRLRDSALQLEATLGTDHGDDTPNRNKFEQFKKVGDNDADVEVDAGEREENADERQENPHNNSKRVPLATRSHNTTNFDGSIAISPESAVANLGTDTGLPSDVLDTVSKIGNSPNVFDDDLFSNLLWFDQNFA

In order of rising “PBM E-score” value:
1. AATGAGGC  -0.312
2. ACGAGAAG  -0.264
3. CTTCGAGA  -0.257
4. CCATTGAC  -0.243
5. CCCTGCTA  -0.236
6. AATAGTCT  -0.236
7. TTCCCAAA  -0.234
8. TTGCACAA  -0.231
9. AAGGCCTT  -0.207
10. AACAAGAG  -0.186
11. AGGAGAAC  -0.179
12. CAGAGAAA  -0.173
13. CGTCTGAG  -0.171
14. GCCCATTA  -0.168
15. TAGCGACA  -0.154
16. CAGGGCAC  -0.15
17. ACGAGAAC  -0.149
18. TCGAGAAA  -0.141
19. ATACGAGC  -0.141
20. CAAATGCG  -0.127
21. TCTAGTAA  -0.126
22. ATGCGAGC  -0.123
23. AGCATTGG  -0.12
24. ACGTTTGC  -0.11
25. CCAAGTCC  -0.104
26. GCCACCGC  -0.0977
27. AGATATGA  -0.0877
28. GTGTAAAA  -0.0759
29. GAGTAATC  -0.0725
30. AATCTACA  -0.0631
31. ATTTGAGG  -0.0518
32. AATCTATC  -0.0505
33. AAGAGGTG  -0.0351
34. CGGTCTGC  -0.0321
35. CCACTTGA  -0.0304
36. CAGAGAAG  -0.0211
37. GCGAGAAC  -0.021
38. GAGTGATC  -0.021
39. GCGAGAAA  -0.00939
40. GACGTTGC  -0.00479
41. TTCCACAA  0.0123
42. ATCCCAAA  0.0397
43. CTCAAGGC  0.065
44. GAATGCGA  0.0718
45. AGCCCGAC  0.0817
46. AGTGCGAC  0.0915
47. CATCACCC  0.123
48. GGTTTTAA  0.126
49. ATACCGAC  0.167
50. GCGGCAAA  0.182
51. CGACATTA  0.187
52. GTCCCGCA  0.213
53. CCGGTATA  0.214
54. AGCCCGAG  0.231
55. AGGGCCGA  0.232
56. ACGGCAAA  0.243
57. ACCCCGAC  0.248
58. AGCCCGAA  0.264
59. ATACCGAT  0.285
60. CGCCCGAA  0.293
61. GGCGCCGA  0.317
62. CGCCCGAG  0.328
63. CTCCCGGA  0.329
64. CTCCCGAC  0.33
65. ATCCCGAT  0.342
66. CGGACCCG  0.346
67. AACCGAGG  0.355
68. GTACCGAA  0.358
69. CTACCGAA  0.365
70. TCCCCGAA  0.37
71. GTCCCGAC  0.376
72. GTCCGAGA  0.378
73. CCGAGAAG  0.386
74. ATCCCGAC  0.387
75. ATACCGAA  0.392
76. GTCCCGAA  0.406
77. TCGGCAAA  0.41
78. CCGAGAAC  0.414
79. TTACCGAA  0.424
80. CTCCCGAA  0.43
81. ATCCCGAA  0.432
82. ATCCCGAG  0.439
83. CTCCCGAG  0.445
84. CCGAGAAA  0.451
85. TTCCCGAA  0.46
86. ATCCGAGA  0.471
87. ATCCGAGC  0.478
88. ATCCGAGG  0.481

From the supplement of paper PMC3334620
